Reference: PubChem BioAssay (NCI)
Several values for one entry are separate records, joined by “and”; a condition that tells them apart may be missing. Identical values can stand only once. The panel holds about 83,000 compounds, 20% with a hit somewhere; the sample as a whole holds those more often.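 Interpretation: 100, growth as untreated; towards 0, rising growth inhibition; 0, no net growth; 0 to -100, cell death. Compounds scoring below 10 were considered active.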 Activity calls are given as the source filed them.

System: UACC-62 melanoma
Experiment: NCI-60 one-dose screen, 48 h (100 = growth as untreated, 0 = no growth, -100 = all killed)
Conditions: 10 µM
Description: Growth inhibition of the UACC-62 human tumor cell line is measured as a screen for anti-cancer activity. Cells are grown in 96 well plates and exposed to the test compound for 48 hours. Compounds are tested at a single concentration, which is 10^-5 M for most compounds. The reported endpoint is percent growth (GI% or GIPRCNT), where numbers from 0 - 100% represent growth inhibition, and numbers from -100% - 0 represent cell death. For example, a value of 40 represents 60% growth inhibition. A value of 0 means no net growth occurred over the course of the experiment. A value of -40 indicates 40% of cells at the beginning of the experiment died by the end of the experiment. A value of -100 means all cells are dead at the end of the experiment.
NCI-60 Human Tumor Cell Lines Screen was performed using the standard one-dose NCI protocol, which is described in more detail at https://dtp.cancer.gov/discovery_development/nci-60/default.htm.
Compounds with GIPRCNT values below 10 were considered active. Activity score was based on GIPRCNT using the following formula: […]
Score is 0 for GIPRCNT values of 100 or above, 50 for GIPRCNT values of 0, and 100 for GIPRCNT values of -100.

SMILES	growth
O=C(O)CCCc1ccc(N(CCCl)CCCl)cc1	82.7% (inactive) and 78.8% (inactive)

Same assay, conditions: 10 µM unless noted

SMILES	growth
c1ccc2c(c1)O[As](O[As]1Oc3ccccc3O1)O2	43.8% (inactive)
CN(N)/N=N/c1nc[nH]c1[N+](=O)[O-]	21.2% [100 µM] (inactive) and -39.8% [100 µM] (active)
C[N+]1(CC#CC[N+]2(C)CCCC2)CCCC1	99.9% (inactive)
C[C@]12CCC(=O)C[C@@H]1CC[C@@H]1[C@@H]2CC[C@]2(C)[C@@H](OC(=O)N(CCCl)N=O)CC[C@@H]12	13.5% (inactive)
Cc1c2ccncc2c(C)c2c1[nH]c1ccccc12	56.5% (inactive)
O=C1c2ccccc2C(=O)N1N1CC1c1ccccc1 (stereo not given)	105% (inactive)
COc1ccc(CN)cc1OC	111% (inactive) and 100% (inactive)
O=C=Nc1ccc(Br)cc1	97.4% (inactive)
COc1cc2c(cc1OC)-c1c3c(cc4c1[C@@H](C2)N(C)CC4)OCO3	45.2% (inactive)
O=c1c2ccccc2nc(-c2ccccc2Cl)n1-c1nnc(C(F)(F)F)s1	10.3% (inactive)
CN(C)C(=S)SSC(=S)N(C)C	97.4% (inactive) and 96.2% (inactive)
CC[C@H](CC[C@@H](C)[C@H]1CC[C@H]2[C@@H]3CC[C@H]4C[C@]5(CC[C@]4(C)[C@H]3CC[C@]12C)OO[C@](C)(C(F)(F)F)O5)C(C)C	83.2% (inactive)
C[C@]12CCc3sc(Nc4ccc(OC(F)(F)F)cc4)nc3C1=CC[C@@H]1[C@@H]2CC[C@]2(C)C(=O)CC[C@@H]12	63.4% (inactive)
CN(C)c1ccc([N+](=O)[O-])c([N+](=O)[O-])c1	97.6% (inactive) and 90.3% (inactive)
CCCCCCCCCCCCCCCC[N+](C)(C)C	-63% (active) and 25.6% (inactive)
CC[C@H](C)[C@H](NC(=O)c1ncccn1)C(=O)N(C)[C@H](C[C@@H](OC(C)=O)c1nc(C(=O)N[C@@H](Cc2ccccc2)C[C@H](C)C(=O)OC)cs1)C(C)C	46.9% (inactive)
O=C(CCCN1CCC2(CC1)C(=O)NCN2c1ccccc1)c1ccc(F)cc1	102% (inactive) and 65% (inactive)
O=[N+]([O-])c1ccc(P(=O)(O)O)cc1	105% (inactive)
Cc1ccc(NC2=N[C@]34CC(=O)CC[C@]3(C)[C@H]3CC[C@]5(C)C(=O)CC[C@H]5[C@@H]3C[C@@H]4S2)c(C)c1	39% (inactive)

SMILES	growth
Cc1ccc(N2CCN(CCC#N)CC2)cc1	98.6% (inactive)
S=P(SP(=S)(c1ccccc1)c1ccccc1)(c1ccccc1)c1ccccc1	88.7% (inactive)
Cc1ccc(S(=O)(=O)n2cc([C@@]3(O)C[C@H](CSC#N)OC3=O)c3ccccc32)cc1	76.3% (inactive)
C=C1C(=O)OC2CC3(C)OC3C3OC3C3=CC(OC3=O)C12 (stereo not given)	99.3% (inactive) and 82.7% (inactive)
COc1ccc2c(c1)c(-c1nc(-c3cn(C)c4ncccc34)cs1)cn2CCCCN1CCOCC1	3.59% (active)
COc1ccc(N(CC(=O)NCCC[Te]c2ccccc2)C(=O)c2ccccc2)cc1	84.1% (inactive)
CC[C@H](C)[C@H](NC(=O)CN(C)C)C(=O)N(C)[C@H](C[C@@H](OC(C)=O)c1nc(C(=O)NC23C4C5C2C2C3C4C52C(=O)OC)cs1)C(C)C (stereo not given in full)	29.9% (inactive)
NC(N)=NC(N)=Nc1ccc(Cl)cc1	111% (inactive)
COC12CC3(C)C(C4=CC(=O)OC4)CCC3(O)C3CCC4=CC(=O)CCC4(CO1)C32 (stereo not given)	99.6% (inactive)
C[C@]12CCC3[C@@H](C[C@@H]4SC(Nc5ccccc5)=N[C@@]45CC(=O)CC[C@]35C)[C@@H]1CCC2=O (stereo not given in full)	-1.09% (active)
CO[C@H]1[C@H](O[C@@H]2C[C@@H]3C/C=C/C(=O)O[C@@H](CO)C[C@H](O)[C@@H]4C[C@H](C)[C@H](C/C=C\C=C\[C@H](C)C[C@H](C2)O3)O4)O[C@@H](C)[C@H](O)[C@H]1O	61.8% (inactive)
CC/C(=C(\c1ccc(OCCN2CCOCC2)cc1)c1ccc(OC(=O)Cc2ccccc2)cc1)c1ccc(Cl)cc1	99.7% (inactive)
CC[C@H](C)[C@H](NC(=O)C12CC(NC)(C1)C2)C(=O)N(C)[C@H](C[C@@H](OC(C)=O)c1nc(C(=O)N[C@@H](Cc2ccccc2)C[C@H](C)C(=O)OC)cs1)C(C)C	45% (inactive)
COc1ccn(C)c(=O)c1C#N	95.9% (inactive)
COc1cc2c(cc1OC)[C@@H]1C(=O)c3ccc4c(c3O[C@@H]1CO2)C[C@H](C(C)C)O4	66.7% (inactive)
C[N+]12CCC34C5=CC(=O)C(=O)C=C5[N+]5(C)C(=O)CC6OCC=C(C1)C(CC32)C6C45 (stereo not given)	106% (inactive)
CCC(=O)C(CC(C)[N+](C)(C)C)(c1ccccc1)c1ccccc1 (stereo not given)	101% (inactive)
O=[N+]([O-])c1c(Cl)cc(Cl)c([N+](=O)[O-])c1Cl	108% (inactive)
CC[C@H](C)[C@H]1O[C@]2(C=C[C@@H]1C)C[C@@H]1C[C@@H](C/C=C(\C)[C@@H](O[C@H]3C[C@H](OC)[C@@H](O[C@H]4C[C@H](OC)[C@@H](NC)[C@H](C)O4)[C@H](C)O3)[C@@H](C)/C=C/C=C3\CO[C@@H]4[C@H](O)C(C)=C[C@@H](C(=O)O1)[C@]34O)O2	-53.1% (active)

Same assay, conditions: 75 µM

SMILES	growth
O=C(O)CCCc1ccc(N(CCCl)CCCl)cc1	28.6% (inactive)
